# Measurements as given in the supplement of paper PMC4166925.
# ± gives the standard deviation of the averaged measurements. The full ranking holds about 33,000 sequences; the median of “E-score (dimensionless, -0.5 to 0.5)” is about -0.049, and the highest 2% start at about 0.37. The sample holds the highest values, similar sequences and a random draw of the others, so the mix is not that of the screen.
# System: T1, PmTbr T-box DNA-binding domain (GST fusion)
# T1 sequence: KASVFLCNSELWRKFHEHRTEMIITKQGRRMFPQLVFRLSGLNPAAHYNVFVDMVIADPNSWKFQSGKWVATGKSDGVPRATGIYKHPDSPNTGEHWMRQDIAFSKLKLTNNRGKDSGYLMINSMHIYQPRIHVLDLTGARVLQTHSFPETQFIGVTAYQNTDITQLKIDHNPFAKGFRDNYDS
# Assay: PBM E-score of 8-mer (E-score (dimensionless, -0.5 to 0.5)); Tbr is Tbrain of the sea star Patiria miniata (Pm) or the sea urchin Strongylocentrotus purpuratus (Sp); higher = stronger binding preference
# Settings: the construct has about 5 more residues each side
# Procedure, shortened: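 Universal Agilent oligonucleotide arrays, made double-stranded by primer extension, were incubated with 200 nM GST-fused Tbr T-box DNA-binding domain in PBS (pH 7.5). The protein was expressed in BL21 E. coli at 20 °C and purified by glutathione affinity chromatography. After scanning and quantification, the Universal PBM Analysis Suite assigned an enrichment E-score to each ungapped 8-mer, averaged over duplicate arrays.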
row,Sequence,PBM E-score of 8-mer
1,GGAGAGCC,-0.27 ± 0.039
2,CCGGAGAA,-0.00469 ± 0.1
3,CACCTTAC,0.394 ± 0.0074
4,CGCGCTAA,0.369 ± 0.0084
5,CCCACCAC,-0.0276 ± 0.048
6,GCGCAGGA,-0.0924 ± 0.067
7,AGACCACT,-0.234 ± 0.093
8,GGGGTGAC,0.3431 ± 0.0017
9,ACTAGGTC,-0.143 ± 0.0081
10,CCTAGGGA,-0.233 ± 0.015
11,GGGTGAAA,0.0558 ± 0.043
12,TGTGACAA,0.42 ± 0.028
13,ATAGGTGC,0.414 ± 0.0057
14,AACACTAG,0.275 ± 0.056
15,AGTTCGCA,0.378 ± 0.0033
16,GTTGTCGA,0.241 ± 0.021
17,CTGTGATA,0.2528 ± 0.0022
18,ATTCTCAG,0.0465 ± 0.077
19,GGATTAAC,0.0329 ± 0.085
20,CCTCGATC,0.0184 ± 0.014
21,AATGTGTC,0.425 ± 0.0071
22,CCACTTAC,0.201 ± 0.0076
23,GCACCTCA,0.35 ± 0.037
24,AACACGTT,0.386 ± 0.014
25,CAATGGAC,-0.0519 ± 0.011
26,CTTTCGGA,-0.0447 ± 0.021

row,Sequence,PBM E-score of 8-mer
1,AAGGTGGT,0.3415 ± 0.002
2,GCACCTGA,0.391 ± 0.024
3,CAAGTTGA,0.116 ± 0.0034
4,AAGGTGAG,0.452 ± 0.0046
5,ACACTCCG,0.3818 ± 0.0019
6,GTGTATCA,-0.00951 ± 0.055
7,AAGTGACG,0.4043 ± 0.003
8,GGTTCATA,0.0267 ± 0.028
9,CAGTGTGC,0.0644 ± 0.04
10,CCATCACG,0.033 ± 0.018
11,AATCGCGT,0.169 ± 0.035
12,ATCACTTG,0.216 ± 0.045
13,CAAGGTAA,0.00125 ± 0.13
14,GATCGCGC,0.289 ± 0.018
15,ATACCTTA,0.0857 ± 0.093
16,GACTTCTC,0.148 ± 0.065
17,CCGGCCCC,-0.24 ± 0.058
18,ATGACCAG,-0.119 ± 0.011
19,AACCTTAG,-0.0923 ± 0.0088
20,CACGCAAC,0.024 ± 0.02
21,CGCGTGAC,0.342 ± 0.0057
22,CCTTAACG,0.00703 ± 0.089
23,AAGCGCCG,-0.0564 ± 0.022
24,GTACCTAC,-0.272 ± 0.061
25,GGGTGATA,0.368 ± 0.0085
26,GGTGAGAC,0.3824 ± 0.0024

row,Sequence,PBM E-score of 8-mer
1,ACTGTTAC,0.118 ± 0.043
2,AGTCGACA,0.253 ± 0.013
3,GAATCATA,0.0757 ± 0.097
4,TCGCACCA,0.44 ± 0.0079
5,CGCACTCA,0.161 ± 0.074
6,AGCAGGGA,0.00886 ± 0.045
7,GGGTGGTA,0.121 ± 0.07
8,CGTGTTAG,0.354 ± 0.01
9,GAACGACA,0.106 ± 0.025
10,AGTAGGTG,0.4125 ± 0.00071
11,CGACTCAG,-0.0525 ± 0.0052
12,CTTGTCGC,0.277 ± 0.012
13,ACTTAAGA,-0.0828 ± 0.02
14,GATAGCAA,0.202 ± 0.052
15,AGTGTTTA,0.258 ± 0.043
16,AACCTACG,-0.21 ± 0.0028
17,CGTGACGC,0.232 ± 0.0054
18,AAACTACT,0.0819 ± 0.0066
19,CCACACCG,0.134 ± 0.063
20,GAGGCGCC,0.269 ± 0.018
21,AGGACCGG,-0.31 ± 0.028
22,CGACACCA,0.414 ± 0.01
23,GAGTTGCC,0.0293 ± 0.068
24,ATCGTCAT,-0.0319 ± 0.033
25,ACGAGAAC,0.0117 ± 0.058
26,CGCGCTCA,0.13 ± 0.034

row,Sequence,PBM E-score of 8-mer
1,AGGGTGTC,0.435 ± 0.014
2,ATTCGCGA,0.389 ± 0.0025
3,TCTGCGAA,0.201 ± 0.038
4,CTTTGCTC,-0.0392 ± 0.02
5,ATGGTGCC,0.193 ± 0.051
6,TCACACAA,0.414 ± 0.015
7,AATGTGGC,0.163 ± 0.0047
8,CGCTTCAA,0.0949 ± 0.078
9,CTTGCACA,0.148 ± 0.026
10,AAGGTGCA,0.4 ± 0.011
11,ACAAGGTA,-0.0243 ± 0.03
12,GACAGGAA,0.08894 ± 0.00038
13,CTCCTGCC,-0.0358 ± 0.0023
14,AACACCCG,0.428 ± 0.0098
15,ACACACCC,0.327 ± 0.015
16,AATCGCTG,-0.0604 ± 0.024
17,AAGAAAAC,-0.0889 ± 0.032
18,AGAACACT,0.133 ± 0.04
19,TGGCTACA,-0.117 ± 0.0015
20,GTATCTCA,0.138 ± 0.024
21,ACAATCTA,-0.0816 ± 0.0069
22,CACTTGGC,0.236 ± 0.038
23,CGTGTTTA,0.0204 ± 0.033
24,GACGACAC,0.305 ± 0.034
25,CGCGACAC,0.375 ± 0.02
26,AAGTGCTC,0.0187 ± 0.018

row,Sequence,PBM E-score of 8-mer
1,CGAGGGAG,-0.0838 ± 0.048
2,CACAAGTG,0.367 ± 0.0037
3,CTGCGATA,0.169 ± 0.046
4,ACGTTCAC,0.227 ± 0.06
5,ATTGACAG,0.15 ± 0.052
6,AATGATCG,-0.0804 ± 0.013
7,GTCCAACA,0.198 ± 0.045
8,AGCACCCG,0.252 ± 0.061
9,AACCCTGA,-0.108 ± 0.0053
10,ACCATGGC,-0.0471 ± 0.08
11,CTTCTCGC,0.229 ± 0.027
12,GACCTTGC,-0.145 ± 0.021
13,GGTGCTAC,0.434 ± 0.0055
14,ACTCCTTC,0.0419 ± 0.014
15,ACTACCTC,-0.248 ± 0.022
16,CTTGTAGC,0.0941 ± 0.012
17,GGGTGCGA,0.4765 ± 0.0031
18,GGCACCTA,0.412 ± 0.006
19,CGGGCAGC,-0.0554 ± 0.0018
20,GTATTCGA,0.0428 ± 0.0073
21,CTAGGTTC,-0.0841 ± 0.0095
22,AGGTGTTC,0.4091 ± 0.0032
23,GTGTGTGA,0.41536 ± 0.00023
24,CCGTGTGA,0.335 ± 0.015
25,AGGTGTAC,0.218 ± 0.043
26,TGTGCCAA,0.351 ± 0.013

row,Sequence,PBM E-score of 8-mer
1,CCACTTGC,0.158 ± 0.056
2,CGTCACAG,0.243 ± 0.014
3,AGTAACAC,0.393 ± 0.025
4,CGGTGTGA,0.451 ± 0.0064
5,CAGATGTC,-0.0861 ± 0.049
6,GCTGTCAC,0.3624 ± 0.0017
7,AACTTAAT,-0.0144 ± 0.063
8,CTCGAGGC,-0.039 ± 0.098
9,GTGATAAC,0.406 ± 0.02
10,AAATTCTT,-0.155 ± 0.029
11,CCCGAGGG,-0.251 ± 0.11
12,CACAGCCG,-0.0675 ± 0.11
13,AATGCGCA,-0.0568 ± 0.095
14,CGGCAATA,-0.0175 ± 0.065
15,AAGTGTAA,0.381 ± 0.05
16,AGGCAAAT,-0.324 ± 0.053
17,CCCATTTA,0.0289 ± 0.005
18,CTTGTCAC,0.405 ± 0.015
19,ATTTCGAG,0.09258 ± 0.00026
20,AGACCTTC,-0.269 ± 0.022
21,ACAGGTCC,0.0798 ± 0.068
22,AAGTGGGG,0.189 ± 0.07
23,GCGAGAAC,0.375 ± 0.01
24,ACCGACTC,-0.012 ± 0.041
25,ATCGTCAC,0.403 ± 0.0068
26,AACGAGCC,-0.319 ± 0.096

row,Sequence,PBM E-score of 8-mer
1,ATGTTATA,-0.0814 ± 0.076
2,AAACTCTC,-0.00208 ± 0.031
3,ATATTGCC,-0.106 ± 0.095
4,GCACCCTA,0.133 ± 0.089
5,CACCTAAG,0.381 ± 0.021
6,ACTTCACG,0.262 ± 0.038
7,GGTTAACA,0.255 ± 0.026
8,GGTAAACC,0.131 ± 0.039
9,ATTGGAGG,0.0195 ± 0.049
10,CAATAGTG,0.127 ± 0.061
11,ACATCCGG,-0.0734 ± 0.061
12,TACACCGA,0.042 ± 0.083
13,GGCGACCC,-0.0415 ± 0.017
14,AGAGTGAA,0.0596 ± 0.056
15,GGTAAGTA,-0.0321 ± 0.051
16,ACCACACC,0.361 ± 0.023
17,ACTATGCC,-0.0992 ± 0.096
18,GACTTGGA,-0.167 ± 0.064
19,CATCCTCA,-0.0261 ± 0.11
20,ACACCTTG,0.481 ± 0.0055
21,CACACTCG,0.408 ± 0.011
